Experimental data published in PubChem BioAssay (NCI).
About 83,000 compounds went through this panel and 20% of them were active in at least one assay; those are over-represented in the sample as a whole.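 Activity criterion: percent growth below 10, measured after cells in 96-well plates were exposed to a single compound concentration for 48 hours.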 Calls of active or inactive are those of the source.

What was measured:
Test in all cases: NCI-60 one-dose screen, 48 h (100 = growth as untreated, 0 = no growth, -100 = all killed)
Settings in all cases: 10 µM unless noted
NCI-H23 lung = system: NCI-H23 lung
NCI-H226 lung = system: NCI-H226 lung
NCI-H322M lung = system: NCI-H322M lung
HOP-62 NSCLC = system: HOP-62 NSCLC
NCI-H460 lung = system: NCI-H460 lung
HOP-92 NSCLC = system: HOP-92 NSCLC
NCI-H522 lung = system: NCI-H522 lung
A549/ATCC NSCLC = system: A549/ATCC NSCLC
786-0 renal = system: 786-0 renal
COLO 205 colon = system: COLO 205 colon

Measured: growth

O=C1NN(c2ccccc2)C(c2ccc(Cl)cc2)N2CCC[C@H]12 (stereo not given in full)
inactive: NCI-H23 lung 90.7% | NCI-H226 lung 95.6% | NCI-H322M lung 94.1% | HOP-62 NSCLC 98.8% | NCI-H460 lung 103% | HOP-92 NSCLC 100% | NCI-H522 lung 106% | A549/ATCC NSCLC 103% | 786-0 renal 105% | COLO 205 colon 108%

C=C(C)[C@@H]1CC[C@]2(C(=O)N=C=S)CC[C@]3(C)[C@H](CC[C@@H]4[C@@]5(C)CCC(=O)C(C)(C)[C@@H]5CC[C@]43C)[C@@H]12
inactive: NCI-H23 lung 32.9% | NCI-H226 lung 48.8% | NCI-H322M lung 42.8% | HOP-62 NSCLC 30.1% | HOP-92 NSCLC 18.2% | NCI-H522 lung 15.3% | A549/ATCC NSCLC 26.2% | 786-0 renal 37.2%
active: NCI-H460 lung 6.85% | COLO 205 colon -19.1%

O=C(O)c1cc(N=Nc2ccc(-c3ccc(N=Nc4c(S(=O)(=O)O)cc5ccc(Nc6ccccc6)cc5c4O)cc3)cc2)ccc1O
inactive: NCI-H23 lung 92.6% | NCI-H226 lung 116% | NCI-H322M lung 94.5% | HOP-62 NSCLC 94.6% | NCI-H460 lung 113% | HOP-92 NSCLC 114% | NCI-H522 lung 89.7% | A549/ATCC NSCLC 104% | 786-0 renal 106% | COLO 205 colon 114%

CCOC(=O)CC[C@H](NC(=O)c1ccc(NC)c2ccccc12)C(=O)OCC
inactive: NCI-H23 lung 105% | NCI-H226 lung 100% | NCI-H322M lung 106% | HOP-62 NSCLC 93.6% | NCI-H460 lung 101% | HOP-92 NSCLC 92.3% | NCI-H522 lung 91.2% | A549/ATCC NSCLC 89.9% | 786-0 renal 102% | COLO 205 colon 106%

C#C[C@@]1(O)[C@@H](CO)O[C@@H](n2cc(Cl)c3c(N)ncnc32)[C@@H]1O
active: NCI-H23 lung 0.604% | NCI-H226 lung 1.13% | NCI-H322M lung -3.01% | HOP-62 NSCLC -4.82% | NCI-H460 lung -19.1% | HOP-92 NSCLC -27.1% | NCI-H522 lung -29% | A549/ATCC NSCLC -31.1% | 786-0 renal -58.8% | COLO 205 colon -39.4%

COc1ccc(C(=O)c2cc(F)c(F)c(OC)c2F)cc1OC(=O)CCl
inactive: NCI-H23 lung 58.3% | NCI-H226 lung 105% | NCI-H322M lung 75.8% | HOP-62 NSCLC 39% | NCI-H460 lung 20.5% | HOP-92 NSCLC 52.9% | NCI-H522 lung 30.6% | A549/ATCC NSCLC 53.8% | 786-0 renal 89.6% | COLO 205 colon 108%

COC(=O)[C@]1(C)CCC[C@]2(C)[C@H]3C[C@H]4C(C(C)C)=C[C@]3(CC[C@H]21)[C@@H]1C(=O)N(CCC#N)C(=O)[C@@H]14
inactive: NCI-H23 lung 93.7% | NCI-H226 lung 81.9% | NCI-H322M lung 109% | HOP-62 NSCLC 89.9% | NCI-H460 lung 101% | HOP-92 NSCLC 81.1% | NCI-H522 lung 75.3% | A549/ATCC NSCLC 86% | 786-0 renal 99.7% | COLO 205 colon 94.7%

NC(=O)C(O)(c1ccccc1)c1ccccc1
inactive: NCI-H23 lung 101% | NCI-H226 lung 99.2% | NCI-H322M lung 105% | HOP-62 NSCLC 91.6% | NCI-H460 lung 104% | HOP-92 NSCLC 83.2% | NCI-H522 lung 84.2% | A549/ATCC NSCLC 91% | 786-0 renal 102% | COLO 205 colon 115%

O=c1c2ccccc2oc2ccc(OCCCCCN3CCCCCC3)cc12
inactive: NCI-H23 lung 72% | NCI-H226 lung 91.4% | NCI-H322M lung 85.9% | HOP-62 NSCLC 92.5% | NCI-H460 lung 78.9% | HOP-92 NSCLC 94.1% | NCI-H522 lung 69.9% | A549/ATCC NSCLC 71.9% | 786-0 renal 78.5% | COLO 205 colon 43.6%

C=CCn1c(SCC(=O)Nc2ccc(C(=O)/C=C/c3cc(OC)c(OC)c(OC)c3)cc2)nnc1-c1ccc(Cl)cc1
inactive: NCI-H23 lung 23% | NCI-H322M lung 56.1% | HOP-62 NSCLC 25% | NCI-H460 lung 22.9% | HOP-92 NSCLC 75% | A549/ATCC NSCLC 28.9% | 786-0 renal 15.5% | COLO 205 colon 31.9%
active: NCI-H226 lung -4.38% | NCI-H522 lung -13.1%

Cc1cc(Cl)cc(CN(Cc2ccccc2)Cc2c(O)ccc3ccccc23)c1O
inactive: NCI-H23 lung 93.6% | NCI-H226 lung 104% | NCI-H322M lung 95.7% | HOP-62 NSCLC 92.3% | NCI-H460 lung 104% | HOP-92 NSCLC 83.7% | NCI-H522 lung 83% | A549/ATCC NSCLC 98% | 786-0 renal 103% | COLO 205 colon 115%

N#Cc1c(NC(=O)c2cccs2)[n+]([O-])c2cc(C(F)(F)F)ccc2[n+]1[O-]
inactive: NCI-H23 lung 95.2% | NCI-H226 lung 97.1% | NCI-H322M lung 93.7% | HOP-62 NSCLC 112% | NCI-H460 lung 109% | HOP-92 NSCLC 33.2% | NCI-H522 lung 77.4% | A549/ATCC NSCLC 96.1% | 786-0 renal 114% | COLO 205 colon 109%
